Source: PubChem BioAssay

Tests used:
[1] = tested on: Human papillomavirus type 1a protein E7 (residues 44-93); assay: small molecules binding HPV E7 44-93 – biochemical, small-molecule microarray, residues 44-93, 635 nm fluorescence, primary screen (AID 1108); conditions: fluorescence 635 nm, higher = more signal;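 also: E7 fragment applied at 1 µg/mL in TBST for 1 h at 4 C; score combines spot fluorescence with its signal to noise ratio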
[2] = hepatitis C replication reporter changes, two-sided – Huh7 cells, luciferase reporter, HCV replication inhibitor project, primary screen (AID 1109); conditions: Huh7 HCV replicon luciferase reporter, 48 h; higher = more signal;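 also: huh7 hepatoma cells harbouring a luciferase neomycin HCV replicon reporter; luciferase luminescence as measure of HCV replicon replication; test concentration not given here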
[3] = biological target: Left-right determination factor 2 (Homo sapiens) (UniProt O00292); assay: small molecules binding LEFTY2 protein – biochemical, small-molecule microarray, 635 nm fluorescence scan, primary screen (AID 1110); conditions: higher = more signal
[4] = biological target: Calmodulin-1 (Homo sapiens) (UniProt P0DP23); assay: small molecules binding calmodulin-1 with EGTA – biochemical, small-molecule microarray, Cy5-labelled CALM1, profiling panel (AID 1111); conditions: Cy5-CALM1 binding fluorescence, higher = more signal;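 also: labelled calmodulin applied in Tris saline Tween buffer holding calcium plus EGTA and DTT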
[5] = biological target: Calmodulin-1 (Homo sapiens) (UniProt P0DP23); assay: small molecules binding Ca-loaded calmodulin-1 – biochemical, small-molecule microarray, Cy5-labelled CALM1, plus calcium, artefact control for SMM control-protein annotation, profiling panel (AID 1112); conditions: Cy5-CALM1 binding fluorescence, higher = more signal;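 also: score merges spot fluorescence with signal to noise from triplicate slides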
[6] = probe aWnt5a binding to arrayed compounds – biochemical, biotinylated probe, 635/667 nm fluorescence, primary screen (AID 1113); conditions: small-molecule microarray, higher = more signal;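 also: score merges 667 nm fluorescence intensity with signal-to-noise per printed feature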
[7] = probe aShh binding to arrayed compounds – biochemical, biotinylated probe, 635/667 nm fluorescence, primary screen (AID 1114); conditions: small-molecule microarray, higher = more signal;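 also: probe is biotin-labelled aShh protein from a stem cell growth factor screen; measures binding of labelled protein to compounds printed on the slide; score merges feature fluorescence at 667 nm with signal-to-noise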
[8] = probe aNog binding to arrayed compounds – biochemical, biotinylated probe, 635/667 nm fluorescence, primary screen (AID 1115); conditions: small-molecule microarray, higher = more signal;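 also: probe is biotinylated aNog protein used at 0.15 µg/mL for 1 h at 4 C; z-score combines 667 nm fluorescence of each spot with its signal to noise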
[9] = biological target: Torsin-1A-interacting protein 1 (Homo sapiens) (UniProt Q5JTV8); assay: compound microarray binding of lysate hLAP1 – cell lysate, small-molecule microarray, COS7 lysate, 635/667 nm fluorescence, primary screen (AID 1116); conditions: 635 nm fluorescence, higher = more signal
[10] = biological target: Alpha-bungarotoxin (Bungarus multicinctus) (UniProt P60615); assay: compounds binding labelled alpha-BTX control protein – biochemical, small-molecule microarray, Alexa647 label, 635/667 nm fluorescence, artefact control for SMM control protein annotation, profiling panel (AID 1117); conditions: alpha-BTX-A647 binding fluorescence, higher = more signal
Chain of Alpha-bungarotoxin (Bungarus multicinctus) (P60615 whole entry, looked up): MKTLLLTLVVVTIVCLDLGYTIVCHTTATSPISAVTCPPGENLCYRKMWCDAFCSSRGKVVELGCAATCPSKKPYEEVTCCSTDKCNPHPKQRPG

Chain of Left-right determination factor 2 (Homo sapiens) (O00292 whole entry, looked up): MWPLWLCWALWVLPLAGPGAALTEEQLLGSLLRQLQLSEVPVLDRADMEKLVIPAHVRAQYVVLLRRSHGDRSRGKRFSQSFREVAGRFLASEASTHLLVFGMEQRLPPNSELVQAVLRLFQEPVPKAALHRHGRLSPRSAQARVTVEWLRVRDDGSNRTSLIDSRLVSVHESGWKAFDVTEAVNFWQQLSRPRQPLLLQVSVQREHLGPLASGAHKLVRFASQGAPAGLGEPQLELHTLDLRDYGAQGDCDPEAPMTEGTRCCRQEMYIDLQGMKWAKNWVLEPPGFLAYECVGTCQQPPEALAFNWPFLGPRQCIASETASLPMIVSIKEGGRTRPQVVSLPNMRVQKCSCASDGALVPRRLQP
Chain of Torsin-1A-interacting protein 1 (Homo sapiens) (Q5JTV8 whole entry, looked up): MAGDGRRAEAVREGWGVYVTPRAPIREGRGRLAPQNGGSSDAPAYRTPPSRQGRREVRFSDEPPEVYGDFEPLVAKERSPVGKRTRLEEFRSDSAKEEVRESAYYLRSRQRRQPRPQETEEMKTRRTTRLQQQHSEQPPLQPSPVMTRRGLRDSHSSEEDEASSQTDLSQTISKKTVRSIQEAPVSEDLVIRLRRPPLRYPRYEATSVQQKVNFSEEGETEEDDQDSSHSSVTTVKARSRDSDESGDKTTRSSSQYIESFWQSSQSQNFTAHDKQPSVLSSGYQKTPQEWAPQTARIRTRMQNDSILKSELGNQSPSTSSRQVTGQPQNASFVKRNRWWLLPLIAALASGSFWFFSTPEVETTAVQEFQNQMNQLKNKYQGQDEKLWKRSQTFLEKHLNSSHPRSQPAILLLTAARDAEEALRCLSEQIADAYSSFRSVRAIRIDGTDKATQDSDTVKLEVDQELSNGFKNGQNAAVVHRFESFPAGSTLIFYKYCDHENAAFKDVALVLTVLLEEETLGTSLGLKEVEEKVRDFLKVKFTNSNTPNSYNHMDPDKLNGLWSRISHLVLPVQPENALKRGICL

Row | SMILES | composite z-score [1] | z-score [2] | composite z-score [3] | composite z-score [4] | composite z-score [5] | composite z-score [6] | composite z-score [7] | composite z-score [8] | composite z-score [9] | composite z-score [10]
1 | CO[C@H]1O[C@H](CO)[C@@H](OC(=O)Nc2ccccc2)[C@H](OC(=O)Nc2ccccc2)[C@H]1OC(=O)Nc1ccccc1 | 1.5 | -2.73 | -0.0522 | 1.34 | -0.12 | 0.0519 | -0.0709 | -0.273 | 1.75 | 1.05
2 | N#Cc1ccc(NN2C(C(O)C3CC=CCC3)C=CC3C(=O)N(c4ccccc4)C(=O)C32)cc1 (stereo not given) | 1.48 | -0.137 | 0.0779 | 0.0301 | -0.753 | -0.13 | 0.0639 | 0.313 | 0.102 | 1.17
3 | Cc1ccc(S[C@]2(C(=O)NC(C)C)CC(=O)N(C3CCCCC3)[C@@H]2c2ccc(CO)cc2I)cc1 | 1.44 | -2.93 | -0.0068 | 0.679 | -0.558 | -0.0721 | -0.0035 | 0.313 | 0.208 | 1.52
4 | COc1cc(CO)cc(I)c1O[C@H]1C=C(C(=O)NCCO)C[C@@H](NC2CCCCCC2)[C@@H]1O | 1.15 | -4.13 | 0.867 | 0.475 | -0.572 | -0.129 | -0.0769 | -0.0345 | 0.484 | 0.0323
5 | CN(C)c1ccc(C(O)C2C=CC3C(=O)N(Cc4ccccc4)C(=O)C3N2n2cnnc2)cc1 (stereo not given) | -1.17 | -0.32 | 0.205 | -0.207 | -0.363 | -0.0037 | 0.108 | -0.0086 | 0.304 | 0.255
6 | COCCOC(=O)N1C(=O)[C@@]2(c3cc(C#CCCO)ccc31)[C@H](c1ccc(OCCO)cc1)N1[C@H](c3ccccc3)[C@H](c3ccccc3)OC(=O)[C@H]1[C@@H]2C(=O)N1CCCCCCC1 | 0.371 | -0.882 | 1.39 | 1.99 | 0.953 | 0.779 | 0.599 | 0.952 | 3.39 | 2.3
7 | COC(=O)[C@@]1(Cc2ccccc2)[C@H]2c3cc(C(=O)N(C)C)n(Cc4ccc(C(F)(F)F)nc4)c3C[C@H]2CN1C(=O)c1ccccc1 | 1.49 | -1.3 | -0.287 | 1.9 | 1.14 | 0.223 | 0.941 | 2.05 | 1.91 | 0.82
8 | Cc1ccc(N2C(=O)c3ccccc3[C@](C)(C(=O)NCCCN(C)C)[C@@H]2c2ccc(CO)cc2)nc1 | 0.571 | -0.199 | -1.05 | -0.213 | -0.338 | -0.148 | -0.138 | -0.348 | -0.312 | 0.149
9 | COC(=O)[C@@]1(Cc2ccc(F)cc2)[C@H]2c3cc(C(=O)N(C)C)n(CCc4ccc(O)c(O)c4)c3C[C@H]2CN1C(=O)c1ccccc1 | 0.148 | -1.78 | -0.0362 | 0.584 | 0.813 | 0.183 | -0.214 | 0.2 | 1.18 | 0.0055
10 | NCCCCCCNC(=O)[C@@H]1C[C@@H]2C(=O)N3CCC[C@H]3C(=O)N2[C@@H]1c1cccc(OCCO)c1 | -0.0954 | 0.116 | 0.738 | 0.263 | -0.334 | -0.0286 | -0.0035 | -0.366 | 0.572 | 1.01
11 | COc1ccc(C#Cc2ccc3c(c2)[C@]2(C(=O)N3)[C@H](C(=O)O)[C@H]3C(=O)O[C@H](c4ccccc4)[C@H](c4ccccc4)N3[C@@H]2c2ccccc2OCCO)cc1 | 0.263 | -2.19 | 0.694 | 1.04 | 0.604 | -0.235 | 0.0777 | 0.279 | 0.835 | 2.21
12 | CC1CC/C=C\[C@H]2OC34C=CCN(Cc5ccccc5)C(=O)[C@H]3N(CCCCCCO)C(=O)[C@@H]4C2C(=O)O1 (stereo not given in full) | -0.504 | -0.117 | -1.26 | 0.284 | 0.636 | -0.12 | -0.0146 | -0.0007 | 2.32 | -1.2
13 | CCCNC(=O)[C@@]1(Sc2ccc(C)cc2)CC(=O)N(Cc2ccccc2Cl)[C@@H]1c1ccc(CO)cc1I | 0.135 | -2.17 | -1.4 | 0.284 | 0.321 | -0.129 | -0.132 | 1.91 | -0.0631 | 0.461
14 | CC(C)=CCCC(C)=CC(O)C1C=CC2C(=O)NC(=O)C2N1Nc1ccc(Cl)cc1Cl (stereo not given) | 1.36 | -0.922 | 0.41 | 1.69 | 0.254 | -0.0327 | 0.14 | 1.5 | 1.17 | 0.451
15 | CC1CC/C=C\[C@H]2OC34C=CCN(CCN5CCOCC5)C(=O)[C@H]3N(CCCO)C(=O)[C@@H]4C2C(=O)O1 (stereo not given in full) | -0.591 | -0.945 | -0.573 | -0.589 | -0.565 | -0.192 | -0.214 | 0.144 | -0.181 | -1.02
16 | COc1cc(C(O)C2C=CC3C(=O)N(c4ccccc4)C(=O)C3N2Nc2ccccc2)cc(OC)c1OC (stereo not given) | 1.46 | -0.63 | -0.0844 | 1.84 | 0.613 | 0.0472 | 0.551 | 1.66 | 1.6 | 1.9
17 | O=C1[C@H]2C=C(I)[C@H](C[C@@H]2c2ccccc2)[C@@]12CO2 | -0.0983 | -3.6 | 0.208 | -0.68 | -0.661 | -0.0977 | -0.117 | -0.172 | 0.126 | 0.0292
